Measured values: PubChem BioAssay (NCI)
“And” between values parts separate entries of the source, which are not always exact repeats. Identical values can stand only once. About 83,000 compounds went through this panel and 20% of them were active in at least one assay; those are over-represented in the sample as a whole.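 Cells were grown in 96-well plates and exposed to the test compound at a single concentration for 48 hours; results are reported as percent growth, with values below 10 considered active.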 The source made the active and inactive calls.

test system: U251 CNS; assay: NCI-60 one-dose screen, 48 h (100 = growth as untreated, 0 = no growth, -100 = all killed); details: 10 µM
Protocol: Growth inhibition of the U251 human tumor cell line is measured as a screen for anti-cancer activity. Cells are grown in 96 well plates and exposed to the test compound for 48 hours. Compounds are tested at a single concentration, which is 10^-5 M for most compounds. The reported endpoint is percent growth (GI% or GIPRCNT), where numbers from 0 - 100% represent growth inhibition, and numbers from -100% - 0 represent cell death. For example, a value of 40 represents 60% growth inhibition. A value of 0 means no net growth occurred over the course of the experiment. A value of -40 indicates 40% of cells at the beginning of the experiment died by the end of the experiment. A value of -100 means all cells are dead at the end of the experiment.
NCI-60 Human Tumor Cell Lines Screen was performed using the standard one-dose NCI protocol, which is described in more detail at https://dtp.cancer.gov/discovery_development/nci-60/default.htm.
Compounds with GIPRCNT values below 10 were considered active. Activity score was based on GIPRCNT using the following formula: […]
Score is 0 for GIPRCNT values of 100 or above, 50 for GIPRCNT values of 0, and 100 for GIPRCNT values of -100.

| Structure (SMILES) | growth |
| --- | --- |
| Cn1c(O)c(N=O)c(=O)n(C)c1=O | 94.6% (inactive) and 109% (inactive) |
| COc1cc(/C=C(/C)[N+](=O)[O-])ccc1O | 25.4% (inactive) and 28% (inactive) |
| O=[N+]([O-])c1cc[n+]([O-])c2ccccc12 | -26.3% (active) |
| [O-][n+]1ccccc1S | 29.9% (inactive) |
| COc1ccccc1[As]=[As]c1ccccc1OC (stereo not given) | -83.3% (active) |
| CC(C)c1cc([N+](=O)[O-])cc([N+](=O)[O-])c1O | 103% (inactive) |
| COc1ccc(/C=C\[N+](=O)[O-])cc1OC | 56.2% (inactive) and 48.6% (inactive) |
| O=[N+]([O-])/C=C/c1ccc([N+](=O)[O-])cc1 | -16.5% (active) and 87.8% (inactive) |
| S=C=NCCc1ccccc1 | 46.5% (inactive) |
| CC[C@@H](C)[C@@H]1NC(=O)C(NC(=O)C(CC(C)C)N(C)C(=O)C2CCCN2C(=O)C(C)O)C(C)OC(=O)C(Cc2ccc(OC)cc2)N(C)C(=O)C2CCCN2C(=O)C(CC(C)C)NC(=O)C(C)C(=O)C(C(C)C)OC(=O)C[C@H]1O (stereo not given in full) | -43.8% (active) |
| O=C1CCC(=O)N1SC(Cl)(Cl)Cl | 118% (inactive) |
| Cc1cc(C)c(C[N+](C)(C)C)c(C)c1C | 1.76% (active) |
| [Cl][Hg][c]1ccc(Cl)s1 | 14.9% (inactive) |
| NC(=O)c1cc([N+](=O)[O-])c(Cl)c([N+](=O)[O-])c1Cl | -81.5% (active) |
| C=NCC#N | 102% (inactive) and 107% (inactive) |
| [Cl][Hg][c]1ccc2ccccc2c1 | 93.1% (inactive) |
| CC(=O)Nc1c2sscc-2n(C)c1=O | -100% (active) |
| COc1cc(/C=C\[N+](=O)[O-])ccc1O | 50.1% (inactive) and 64.1% (inactive) |
| COc1ccc2c(ccc3oc([N+](=O)[O-])cc32)c1 | -8.64% (active) |
| [Cl][Sn]([c]1ccccc1)([c]1ccccc1)[c]1ccccc1 | -98.6% (active) |

| Structure (SMILES) | growth |
| --- | --- |
| CCCCCCCC[N+]12CN3CN(CN(C3)C1)C2 | 101% (inactive) |
| COc1cc([N+](=O)[O-])c2ncccc2c1[N+](=O)[O-] | 41.9% (inactive) |
| O=[P+](O)c1ccccc1 | 104% (inactive) |
| O=[N+]([O-])c1ccc(Br)c([N+](=O)[O-])c1 | 99.1% (inactive) |
| C[CH2][Hg][S]c1ccccc1C(=O)O | -6.81% (active) |
| CC(=O)[O][Hg][c]1c(C)c(C)cc(C)c1C | -97.3% (active) |
| O=S(=O)(F)c1ccc(Cl)cc1 | 109% (inactive) |
| Cc1cc(C(C)(C)c2ccc(O)c(C)c2)ccc1O | 86.6% (inactive) |
| Cc1cc([N+](=O)[O-])c2ccccc2[n+]1[O-] | -12.7% (active) and -32.2% (active) |
| O=[N+]([O-])/C=C/c1ccc(Cl)cc1[N+](=O)[O-] | -39.8% (active) |
| CC[C@@]1(O)C[C@H](OC2CC(N(C)C)C(O)C(C)O2)c2c(cc3c(c2O)C(=O)c2c(O)ccc(O)c2C3=O)[C@H]1C(=O)OC (stereo not given in full) | -90.8% (active) |
| C#CC1(O)CCC(C(C)(C)C)CC1 (stereo not given) | 106% (inactive) |
| NC(=O)c1cc([N+](=O)[O-])c(Cl)c([N+](=O)[O-])c1 | 69.4% (inactive) |
| COC12c3c(C)cc(O)c4c(=O)occ(c34)C(=O)C1C13COC(=O)c4c(O)cc(C)c(c41)C(=O)C2C3OC(C)=O (stereo not given) | 102% (inactive) |
| O=C(CBr)Nc1ccccc1 | 91.6% (inactive) |
| O=C1C=Cc2ccccc2C1=O | 74.2% (inactive) |
| O=C(CBr)Nc1ccc(Cl)cc1 | 86.8% (inactive) |
| CC1CCC2(OC1)OC1C(O)C3C4CCC5CC(OC6OC(CO)C(OC7OC(CO)C(O)C(OC8OCC(O)C(O)C8O)C7OC7OC(CO)C(O)C(OC8OC(CO)C(O)C(O)C8O)C7O)C(O)C6O)C(O)CC5(C)C4CCC3(C)C1C2C (stereo not given) | -51.1% (active) |
| COc1cc(/C=C/[N+](=O)[O-])cc(OC)c1OC | 18.4% (inactive) |
| CC/C(=C/c1ccc(OC)cc1)[N+](=O)[O-] | 22.5% (inactive) |
